Data from PubChem BioAssay (NCATS).
Records with an inconclusive call do not appear. Activity calls are given as the source filed them. Unless noted, calls follow the shape of the dose curve; as a rule, active = well fitted curve in the direction sought with a large enough effect; inconclusive = small, poorly fitted or top-dose-only effect, or another doubt; inactive = no such curve, though single readings can be large; an effect the other way counts as inactive or inconclusive.

Tests used:
[1] = qHTS profiling of the MIPE4 collection as inhibitors of Plasmodium falciparum (3D7) proliferation (AID 743344; call rule not given here;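 also: scaled between DMSO vehicle wells and 0.29 µM artemisinin as full inhibition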); details: P. falciparum 3D7 in erythrocytes, SYBR Green DNA fluorescence, 72 h; at 28.5 µM unless noted
Method in brief: (§1)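 Erythrocytes infected with P. falciparum (0.3% parasitemia, 2.5% hematocrit) incubated with compounds 72 h at 37 C, 5% CO2. Lysis with saponin/Triton buffer containing SYBR Green I, overnight at room temperature in the dark; DNA fluorescence (485/535 nm) normalised to 0.29 uM artemisinin and DMSO.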

[2] = qHTS profiling of the MIPE4 collection as inhibitors of Plasmodium falciparum (DD2) proliferation (AID 743345; call rule not given here); details: P. falciparum Dd2 in erythrocytes, SYBR Green DNA, 72 h; at 28.5 µM unless noted
Method in brief: as §1

[3] = qHTS profiling of the MIPE4 collection as inhibitors of Plasmodium falciparum (DD2) proliferation (Rep 2) (AID 743346; call rule not given here); details: P. falciparum Dd2 in erythrocytes, SYBR Green DNA, 72 h; at 28.5 µM unless noted
Method in brief: as §1

[4] = qHTS profiling of the MIPE4 collection as inhibitors of Plasmodium falciparum (HB3) proliferation (AID 743347; call rule not given here;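 also: plate controls were DMSO vehicle wells for no effect and artemisinin wells for full effect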); details: P. falciparum HB3 in erythrocytes, SYBR Green DNA, 72 h; at 28.5 µM unless noted
Method in brief: as §1

[5] = High-throughput drug toxicity screening in the BPDCN cell line Gen2.2 (AID 1224824; call rule not given here;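 also: cells exposed to compounds for 48 h before reading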); details: Gen2.2 BPDCN cells; at 45.8 µM (top of the series) unless noted
Method in brief: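 Readout is ATP luminescence from Gen2.2 cells after two days of drug exposure in serum-containing medium at 37 °C. Values express percent activity, with vehicle defining full signal and 9.2 uM bortezomib defining zero.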

[6] = High-throughput drug toxicity screening in the BPDCN cell line Cal-1 (AID 1224825; call rule not given here); details: Cal-1 BPDCN cell viability, qHTS; at 45.8 µM (top of the series) unless noted
Method in brief: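 Exponentially growing Cal-1 cells, 500 per well in phenol red-free RPMI with 10% FBS, were exposed to compounds for 48 h at 37 °C, 5% CO2. Viability was read by CellTiter-Glo luminescence and normalised to DMSO (100%) and 9.2 uM bortezomib (0%).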

[7] = qHTS assay for measurement of the activity of small molecule inhibitors on Zika virus induced Caspase-3 activity in human iPSC derived neural progenitor cells (hNPCs) (AID 1224857); also: % of control where 0% means no effect; nearly all actives have a fitted effect of over 65% in size
Method in brief: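 In medium with heparin 2 ug/ml and cyclopamine 2 uM, hNPCs (350 cells/well) received compound for one hour and then Zika virus at 2 FFU/cell; caspase activity was measured by Caspase-Glo 3/7 luminescence 6 h post-infection.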

[8] = qHTS assay for measurement of the activity of small molecule inhibitors on Zika virus induced Caspase-3 activity in human astrocytoma cells (AID 1224859);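 also: plate controls were ZIKV-infected untreated cells for no effect and uninfected cells for full effect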
Method in brief: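 A cell-based luminescent caspase-3/7 assay used SNB-19 cells infected with ZIKV (2 FFU/cell) for 6 h following 1 h compound pretreatment.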

[9] = qHTS Screen of the MIPE 4.0 Collection Against Ewings Sarcoma (RDES) (AID 1259252); also: nearly all actives have a fitted effect of over 35% in size; also: potency is read from the fitted curve at half-maximal effect
Method in brief: (§2)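 Measured: ATP luminescence (CellTiter-Glo) 10 min after reagent addition, following 48 h drug treatment. Relative luciferase units converted to percent activity, with no-cell wells as full and DMSO wells as zero inhibition.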

[10] = qHTS Screen of the MIPE 4.0 Collection Against Ewings Sarcoma (TC71) (AID 1259253); also: nearly all actives have a fitted effect of over 40% in size; also: potency is read from the fitted curve at half-maximal effect
Method in brief: as §2

[11] = qHTS Screen of the MIPE 4.0 Collection Against Ewings Sarcoma (TC32) (AID 1259256); also: nearly all actives have a fitted effect of over 45% in size; also: potency is read from the fitted curve at half-maximal effect
Method in brief: as §2

[12] = qHTS Screen of the MIPE 4.0 Collection Against Ewings Sarcoma (EW8) (AID 1259255); also: nearly all actives have a fitted effect of over 35% in size; also: potency is read from the fitted curve at half-maximal effect;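 as to viability: 100% = DMSO-treated cells and 0% = medium-only wells without cells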
Method in brief: as §2

[13] = qHTS assay to identify small molecule inhibitors of chordoma cells - UCH-1 (AID 1259355); also: % is scaled to controls: 0 for no effect and ±100 for the full control effect; nearly all actives have a fitted effect of over 55% in size
Method in brief: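 Luminescent ATP read-out (CellTiter-Glo, 30min at room temperature) measured viability of UCH-1 cells exposed for 48hr to test drugs at 15 concentrations, co-dosed with a five-agent combination of auranofin, camptothecin, doxorubicin, rubitecan and topotecan.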

[14] = qHTS assay to identify small molecule inhibitors of chordoma cells - UCH-2 (AID 1259356); also: % is scaled to controls: 0 for no effect and ±100 for the full control effect
[15] = qHTS profiling for inhibitors of Plasmodium falciparum (HB3) proliferation (AID 743324); details: Plasmodium falciparum HB3 blood-stage proliferation; at 28.7 µM (top of the series) unless noted;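 also: 100% = DMSO vehicle wells and 0% = artemisinin-treated control wells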
Method in brief: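 P. falciparum HB3 grown in erythrocytes (0.3% parasitemia, 2.5% hematocrit final) with compound for 72 h at 37 C, 5% CO2. Parasite DNA detected by SYBR Green after saponin/triton lysis overnight; normalized to 0.29 uM artemisinin and DMSO.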

[16] = Identifying Small Molecule Inhibitors of Pancreatic Cancer Stem Cells (SN12C, Adherent) (AID 1259358);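 also: cell survival measured after 48 h of compound exposure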; also: potency is read from the fitted curve at half-maximal effect
Method in brief: (§3)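 After a 4 h attachment period, compounds were pinned into wells and cultures held 48 h under standard incubator conditions. Viability was then measured as CellTiter-Glo luminescence following 10 min at room temperature.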

[17] = Identifying Small Molecule Inhibitors of Pancreatic Cancer Stem Cells (SN12C, Spheroid) (AID 1259360); details: Potency: SN12C spheroid viability; also: potency is read from the fitted curve at half-maximal effect;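 as to viability (% of control): 100% = DMSO-treated cells and 0% = wells without cells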
Method in brief: (§4)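 Spheroids grown 14 days in stem cell media on nonadherent hydrogel before screening; cells attached 4 h, then compound exposure 48 h at 37C, 5% CO2. CellTiter-Glo luminescence normalized to DMSO (no inhibition) and no-cell wells (full inhibition).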

[18] = Identifying Small Molecule Inhibitors of Pancreatic Cancer Stem Cells (A278, Adherent) (AID 1259361); also: nearly all actives have a fitted effect of over 35% in size;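 as to viability (% of control): 100% = DMSO-treated cells and 0% = cell-free media-only wells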
Method in brief: as §3

[19] = Identifying Small Molecule Inhibitors of Pancreatic Cancer Stem Cells (Panc1, Spheroid) (AID 1259359);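 also: potency is read from the fitted curve at half-maximal effect; compound exposure lasted 48 h before reading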
Method in brief: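 Adherent (2D) versus sphere (3D) formats; spheres generated 14 d in SCM beforehand. Compound transferred by pin tool after 4 h, 48 h incubation, CellTiter-Glo endpoint.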

[20] = Identifying Small Molecule Inhibitors of Pancreatic Cancer Stem Cells (A2780, Spheroid) (AID 1259357); details: Potency: A2780 spheroid viability;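 also: spheroids pre-formed over 14 days in stem cell medium on hydrogel; compound exposure lasted 48 h before the ATP luminescence read; 100% = DMSO treated cells and 0% = wells without cells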
Method in brief: as §4

Row | SMILES | parasite growth, % of DMSO control [1] | parasite growth remaining, % of DMSO control (lower = more inhibition) [2] [%] | parasite growth, % of control (lower = inhibition) [3] | growth, % of control [4] | cell viability, % of control (lower = more cytotoxic) [5] | viability (% of control) [6] | Potency [7] | Potency [8] | Potency [9] | Potency [10] | Potency [11] | Potency [12] | outcome [13] | outcome [14] | remaining proliferation (% of control), lower = more inhibition [15] [%] | Potency [16] | Potency [17] | IC50 (viability decrease) [18] | Potency [19] | Potency [20]
1 | COc1cc(Nc2nc3ccccc3nc2NS(=O)(=O)c2ccc(NC(=O)c3ccc(C)c(OC)c3)cc2)cc(OC)c1 | 42% | 40.5 | 32.8% | 17.6% | 32.5% | 78.5% | inactive | inactive | 18.7 µM (active) | 20.9 µM (active) | 18.7 µM (active) | – | – | – | – | – | – | – | – | –
2 | CN1CCC(COc2cnc(-c3cccc(Cn4nc(-c5cccc(C#N)c5)ccc4=O)c3)nc2)CC1 | 10.4% | 10.5 | 15.3% | – | 92.7% | 5.37% | inactive | inactive | 7.43 µM (active) | 13.2 µM (active) | 20.9 µM (active) | – | – | – | – | – | – | – | – | –
3 | CN(C)c1ccc(-c2nc3ncc(Cl)c(N4CCN(CC(=O)Nc5nccs5)CC4)c3[nH]2)cc1 | 6.94% | 9.69 | 8.18% | 2.92% | 3.51% | 8.53% | inactive | inactive | 20.9 µM (active) | 18.7 µM (active) | – | 16.6 µM (active) | – | – | – | – | – | – | – | –
4 | C[C@@]1(c2cc(-c3cncnc3)c(F)cc2F)CCSC(N)=N1 | 28.5% | 44.7 | 28.2% | 14% | 9.95% | 13.1% | inactive | inactive | inactive | inactive | inactive | – | – | – | – | – | – | – | – | –
5 | O=C(CC12CC3CC(CC(C3)C1)C2)Nc1cccc2nc(NCCNCCO)ccc12 | 4.99% | 13.2 | 15.5% | 4.24% | 5.97% | 5.92% | inactive | inactive | 14.8 µM (active) | 7.43 µM (active) | 13.2 µM (active) | – | – | – | – | – | – | – | – | –
6 | Cc1ccc2c(=O)c3cccc(CC(=O)O)c3oc2c1C | 95.5% | 94 | 76.8% | 101% | 78% | 50.1% | inactive | inactive | 18.7 µM (active) | 18.7 µM (active) | – | – | – | – | – | – | – | – | – | –
7 | CS(=O)(=O)c1ccc(C2=C(c3ccccc3)C(=O)OC2)cc1 | 94.3% | 83.1 | 70.8% | 58.5% | 123% | 109% | inactive | inactive | inactive | 18.7 µM (active) | – | – | inactive | inactive | – | – | – | – | – | –
8 | Cn1cc(-c2ccc3nnc(Sc4ccc5ncccc5c4)n3n2)cn1 | 36.1% | 86.3 | 42.5% | 43.3% | 121% | 102% | inactive | inactive | 20.9 µM (active) | – | inactive | inactive | – | – | 72.7 | inactive | inactive | inactive | – | –
9 | CC[C@H](C)C(=O)O[C@H]1C[C@H](O)C=C2C=C[C@H](C)[C@H](CC[C@@H](O)C[C@@H](O)CC(=O)O)[C@H]21 | 96% | 105 | 162% | 101% | 113% | 113% | inactive | inactive | inactive | – | 20.9 µM (active) | inactive | inactive | inactive | – | – | – | – | – | –
10 | CC(C)(C)c1[nH]cnc1C=c1[nH]c(=O)c(=Cc2ccccc2)[nH]c1=O | 20.3% [at 57.5 µM] | – | 23.1% [at 57.5 µM] | 7.41% [at 57.5 µM] | 15.7% [at 92.2 µM] | 5.98% [at 92.2 µM] | inactive | inactive | inactive | – | inactive | inactive | – | – | – | – | 14.8 µM (active) | 0.0166 µM (active) | 0.0019 µM (active) | –
11 | OC[C@H]1O[C@@H](Oc2ccc(O)cc2)[C@H](O)[C@@H](O)[C@H]1O | 82.1% | 94.8 | 127% | – | 146% | 83.5% | inactive | inactive | inactive | 18.7 µM (active) | – | – | – | – | – | – | – | – | – | –
12 | COc1ccc(-c2cc3nccn3c(Nc3ncccc3C(N)=O)n2)cc1OC | 4.5% | 9.28 | 5.75% | 2.93% | 47.7% | 26.1% | inactive | inactive | 14.8 µM (active) | 2.64 µM (active) | – | – | – | – | – | – | – | – | – | –
13 | Cc1cccc(Nc2nc(N[C@@H]3CCCC[C@H]3N)ncc2C(N)=O)c1 | 5.2% | 10.2 | 7.28% | 2.45% | 2.09% | 2.41% | inactive | inactive | 16.6 µM (active) | 18.7 µM (active) | – | – | – | – | 0.632 | 18.7 µM (active) | inactive | – | – | inactive
14 | COc1ccc2cc1Oc1ccc(cc1)C[C@H]1c3cc(c(OC)cc3CCN1C)Oc1c(OC)c(OC)cc3c1[C@H](C2)N(C)CC3 | – | – | – | 13.9% | 146% | 94.6% | inactive | inactive | 20.9 µM (active) | 20.9 µM (active) | – | – | – | – | – | – | – | – | – | –
15 | CCCCc1ccc(NS(=O)(=O)c2ccc(C)c(C(=O)N3CCN(c4cccc(C)c4C)CC3)c2)cc1 | 232% | 99.3 | – | – | 425% | 99.3% | inactive | inactive | inactive | 20.9 µM (active) | – | – | – | – | 92.7 | inactive | – | – | – | –
16 | COc1nc(C)cnc1NS(=O)(=O)c1cccnc1-c1ccc(-c2nnco2)cc1 | 100% | 100 | 74.5% | 100% | 379% | 142% | inactive | inactive | inactive | – | inactive | inactive | – | – | 91.9 | inactive | inactive | inactive | – | –
